# Measurements reported in PubChem BioAssay AID1979 (Broad Institute, 2009).
# Among all 300,000 compounds or so, about 1,700 (0.57%) were called active. About 2% were inconclusive and are not listed.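 How the source made its calls: active means growth inhibition above about 58% in most replicates (limit read from the data, passing the limit was not always enough); inconclusive means exactly half the replicates above a set limit; inactive means most replicates below a set limit.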 What follows is part of a selection rich in actives, with near analogues and random picks from the rest.
# Assay: Candida growth reduction under fluconazole – CaCi-2 strain, Alamar Blue fluorescence, primary screen (AID 1979);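 further: all wells also contain fluconazole at 8 µg/ml as a sub-toxic cotreatment; 0% = median of DMSO wells and 100% = median of geldanamycin control wells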
# Conditions: C. albicans CaCi-2 (fluconazole-resistant clinical isolate) + fluconazole, 48 h, active compounds read high, concentration not given here
row,SMILES,growth inhibition
1,COc1ccc(S(=O)(=O)NCCCc2ccccc2)cc1,-3.19% (inactive)
2,CC12CCC(C(=O)N(NC(=O)c3ccccc3O)C1=O)C2(C)C (stereo not given),107% (active)
3,Cc1ccc(SCC(=O)Nc2nncs2)cc1,-2.98% (inactive)
4,Cc1c(Cl)c([N+](=O)[O-])nn1Cc1ccc(C(=O)N/N=C\c2cc(Cl)ccc2O)o1,112% (active)
5,C#CCOCCOCCOCCNc1nc(N2CCN(C(=O)C([C@@H](C)CC)n3cc(C(N)COC(=O)C(F)(F)F)nn3)CC2)nc(N2CCN(C(=O)[C@H](CCCCN)n3cc(C(N)CC(C)C)nn3)CC2)n1 (stereo not given in full),4.02% (inactive)
6,CCc1nnc(NC(=O)CCC(=O)O)s1,-5.2% (inactive)
7,CN(C)c1ccc(/C=N\S(=O)(=O)c2ccccc2)cc1,-0.179% (inactive)
8,C=CCOc1ccc(/C=C/C(=O)OC(C)C(=O)Nc2ccc(NC(C)=O)cc2)cc1 (stereo not given),-2.89% (inactive)
9,Cc1nnsc1C(=O)Nc1cccc(Cl)c1C,-1.12% (inactive)
10,O=C(NCCC1CCCCN1S(=O)(=O)c1ccccc1)C(=O)NCC1CCCO1 (stereo not given),-4.24% (inactive)
11,Cc1ccc(CCN2CC(C(=O)NCCc3ccccc3)CC2=O)cc1 (stereo not given),-6.78% (inactive)
12,CCOc1ccc(CCNC(=O)COC(=O)CCS(=O)(=O)c2ccc(C)cc2)cc1OCC,-6.92% (inactive)
13,COc1ccccc1/C=N\Nc1cc(C)nc(-n2nc(C)cc2C)n1,2.71% (inactive)
14,Cc1ccc(NNC(=O)c2cccs2)cc1Cl,94.7% (active)
15,CC1COc2ccccc2N1S(=O)(=O)c1ccccc1 (stereo not given),99.8% (active)
16,Cc1ccc(S(=O)(=O)N2CCN(C(=O)Cc3sc(C)nc3-c3ccc(F)cc3)CC2)c(C)c1,-1.25% (inactive)
17,Cc1nc2c(c(C)nn2-c2ccccc2)c(C)c1C,1.68% (inactive)
18,O=C(NC(Cc1ccccc1)C(=O)N1CCCC(C(F)(F)F)C1)c1ccccc1 (stereo not given),1.33% (inactive)
19,COc1ccc(-c2nnc(SCC(=O)Nc3cccnc3Cl)n2C)cc1,6.53% (inactive)
20,Cc1cccc(NC(=O)COC(=O)CCc2ccccc2)c1C,0.193% (inactive)
21,CN(C)CCNC(=O)c1[nH]nc2c1CCc1ccccc1-2,-8.27% (inactive)
22,CCN1C(=O)[C@H]2[C@@H](c3ccc(C)cc3)N3C(=O)N(c4cccc(Br)c4)C(=O)[C@@]3(CC)[C@H]2C1=O,-1.61% (inactive)
23,Cc1ccc(C(=O)NCCNC(=O)c2ccccc2)cc1,5.77% (inactive)

row,SMILES,growth inhibition
1,Nc1nonc1-n1nnc(C(=O)N/N=C/c2cc(Br)ccc2O)c1CSC1=NCCS1,90.5% (active)
2,Oc1c(C(c2ccccn2)N2CCOCC2)ccc2cccnc12 (stereo not given),85.8% (active)
3,Oc1ccccc1CN1CCN(C(c2ccccc2)c2ccccc2)CC1,-4.19% (inactive)
4,Cc1cc(C)nc(N/N=C/c2ccc([N+](=O)[O-])o2)n1,11.2% (inactive)
5,Cc1nc(-c2ccc(Cl)cc2)sc1C1(C)CC(c2ccc(Br)cc2)=NO1 (stereo not given),1.65% (inactive)
6,O=C(N/N=C/c1ccc(O)c2ccccc12)c1cccnc1,11.5% (inactive)
7,CCOc1cc(N2CCOCC2)c(OCC)cc1NC(=O)c1cc(C)nc2ccccc12,-4.82% (inactive)
8,Nc1cc(N)nc(SCc2cccc(F)c2)n1,93.5% (active)
9,CCCn1c(C)cc(/C=C(\C#N)C(=O)OCC(=O)N(C)c2c(N)n(Cc3ccccc3)c(=O)[nH]c2=O)c1C,-1.38% (inactive)
10,Cc1cccc(NC(=O)CN2C(=O)c3ccccc3C2=O)c1C,-5.98% (inactive)
11,Cc1nc2ccccc2nc1N/N=C/c1ccc(O)cc1O,10.5% (inactive)
12,COc1ccccc1C(=O)NC(=O)COC(=O)c1ccco1,8.59% (inactive)
13,Cc1onc(NC(=O)c2ccc([N+](=O)[O-])o2)c1Br,-0.786% (inactive)
14,Cc1nn(-c2ccccc2)c(C)c1NC(=O)COC(=O)c1cc(Cl)ccc1O,-3.39% (inactive)
15,COc1ccc(NC(=O)CSc2nc(C)cs2)cc1,106% (active)
16,OC(CNCC1CCCO1)Cn1c2ccc(Br)cc2c2cc(Br)ccc21 (stereo not given),101% (active)
17,O=C(Nc1nnc(-c2ccccc2)o1)c1cc(-c2cccs2)nc2ccccc12,89.3% (active)
18,O=C(Nc1nnc(C2COc3ccccc3O2)o1)c1ccc(F)cc1 (stereo not given),85.8% (active)
19,C[C@@H]1C[C@@H]2O[C@H]2/C=C\C=C\C(=O)Cc2c(Cl)c(O)cc(O)c2C(=O)O1,84.1% (active)
20,CCN1CCN(C(c2cccnc2)c2cc(Cl)c3cccnc3c2O)CC1 (stereo not given),101% (active)
21,CCN(CC)CCCN=Cc1c(O)n(-c2ccc(C)cc2)c(=O)c2ccccc12,-8.89% (inactive)
22,Oc1ccccc1/C=N/n1c(-c2cccs2)n[nH]c1=S,-0.357% (inactive)
23,CCOc1cc(N2CCOCC2)c(OCC)cc1NC(=O)COc1cccc2cccnc12,101% (active)

row,SMILES,growth inhibition
1,CCn1c(/C=C/c2ccc([N+](=O)[O-])o2)nc2ccccc2c1=O,99.4% (active)
2,COc1cccc(/C=N/NC(=O)c2[nH]nc3c2CCc2ccccc2-3)c1O,89.9% (active)
3,Cc1ccc(-c2cc(C(=O)NC3CCN(Cc4ccccc4)CC3)c3ccccc3n2)cc1,2.43% (inactive)
4,O=C(NCc1ccccc1)C1=C[C@@H](c2ccccc2)C[C@@H](OCCCCO)O1,-5.03% (inactive)
5,O=C(NCCN1CCOCC1)c1cc(-c2cccs2)nc2ccccc12,-3.11% (inactive)
6,Cc1ccc(NC(=O)COc2coc(CN3CCc4ccccc4C3)cc2=O)cc1Cl,-1.39% (inactive)
7,CCOC(=O)c1c(-c2ccccc2)oc2ccc(OCC(N)=O)cc12,1.32% (inactive)
8,Cc1nc2ccccc2c(=O)n1Cc1ccc([N+](=O)[O-])cc1,-0.41% (inactive)
9,CC(C)CN(C(=O)c1ccc2c(c1)OCO2)C1CCS(=O)(=O)C1 (stereo not given),3.11% (inactive)
10,CC(CN1CCC(n2nccc2NC(=O)C2CCCC2)CC1)c1ccccc1 (stereo not given),-5.12% (inactive)
11,COc1cccc(NC(=O)CN(C)C(=O)CSC(=S)N2CCCC2)c1,-3.71% (inactive)
12,O=C1c2ccccc2NC(c2ccc(-c3cccc(Cl)c3)o2)N1O (stereo not given),96.8% (active)
13,S=c1[nH]nc(-c2cccs2)n1/N=C/c1cn(-c2ccccc2)nc1-c1ccc(Cl)cc1,-0.57% (inactive)
14,COc1ccc(OC)c(Nc2nc(-c3ccc(O)c(O)c3)cs2)c1,97.8% (active)
15,Cc1ccc(Nc2c3c(nc4ccccc24)CCC3)cc1,70.5% (inactive)
16,CC(=O)Nc1ccc(C(=O)Nc2cccc(S(=O)(=O)NC3=NCCC3)c2)cc1,3.58% (inactive)
17,COC(=O)c1cc(-c2cccs2)nc2ccccc12,-7.15% (inactive)
18,O=C(Nc1ccc(OC(F)(F)F)cc1)c1ccc2c(c1)no[n+]2[O-],-3.65% (inactive)
19,COc1ccc(/C=N/NC(=O)c2cc(-c3cccc(C)c3)nc3ccccc23)cc1O,34.6% (inactive)
20,COc1cccc(/C=N/Nc2ncc(C(F)(F)F)cc2Cl)c1O,3.96% (inactive)
21,Nc1ccc(SCCN2C(=O)c3ccccc3C2=O)cc1,103% (active)
22,COc1ccc(C(=O)OCC(=O)Nc2ccc3[nH]c(=O)[nH]c3c2)c(OC)c1OC,-6.2% (inactive)
23,O=C1N[C@@H](Cc2ccccc2)C(=O)N2[C@H]1C[C@]1(Br)c3ccccc3N(S(=O)(=O)c3ccccc3)[C@H]21,4.33% (inactive)

row,SMILES,growth inhibition
1,COc1ccc(-n2cnnc2SCC(=O)Nc2cccc(S(N)(=O)=O)c2)cc1,-1.9% (inactive)
2,Cc1cc(C(=O)NNC(=S)NC(C)c2ccccc2)cs1 (stereo not given),12.8% (inactive)
3,Cc1ccc(CSCC(=O)N(C)CC(=O)Nc2cccc(F)c2)cc1,-6.82% (inactive)
4,NC(=O)C1CCN(C(=O)COc2ccc3c4c(c(=O)oc3c2)CCC4)CC1,-1.66% (inactive)
5,O=c1c2ccccc2ncn1CCCCOc1ccccc1F,0.805% (inactive)
6,Cc1ccnc(NC(=O)CNC(=O)c2ccccc2)c1,-1.64% (inactive)
7,COc1ccc(C(=O)NNC(=S)NC(=O)c2ccccc2[N+](=O)[O-])cc1,5.98% (inactive)
8,CCOC(=O)C1=C(c2ccccc2)NC(=O)NC1c1cc(OC)c(OC)cc1OC (stereo not given),111% (active)
9,Cc1cccc(-n2nc3c(c2NC(=O)c2cc4ccccc4o2)CS(=O)(=O)C3)c1,7.71% (inactive)
10,CCc1nnc(SCc2cccc(F)c2)nc1CC,-15.9% (inactive)
11,COc1cc(C2NC(=O)NC(c3ccccc3)=C2C(C)=O)c(Br)cc1OCC(N)=O (stereo not given),6.65% (inactive)
12,Cc1nnsc1C(=O)N/N=C/c1ccccc1Cl,-6.46% (inactive)
13,COc1cccc(C(=O)NNC(=O)c2cccc(F)c2)c1,-10.7% (inactive)
14,Cc1ccc(NNC(=O)c2c(F)cccc2Cl)cc1Cl,3.83% (inactive)
15,COc1ccc(-c2cc(C(=O)NC(Cc3c[nH]c4ccccc34)C(=O)O)c(C)o2)cc1OC (stereo not given),-7.28% (inactive)
16,CC1=NNC(=O)C1Cc1c(Cl)cccc1Cl (stereo not given),-0.631% (inactive)
17,O=C(O)CN1CCN(C(c2ccccc2)c2ccccc2)CC1,-6.25% (inactive)
18,Cc1ccc(C(=O)Nc2c(C#N)c(C)c(C)n2Cc2ccccc2)cc1,-7.7% (inactive)
19,O=C(N/N=C/c1ccc(O)cc1)/C(=C/c1ccc([N+](=O)[O-])cc1)NC(=O)c1ccccc1,1.1% (inactive)
20,CC(C)Oc1ccc(S(=O)(=O)N2CCOCC2)cc1NC(=O)C1CSC2(C)CCC(=O)N12 (stereo not given),-0.702% (inactive)
21,Cc1c(CCC(=O)O)c(=O)oc2c(C)c(OCc3ccccc3Cl)ccc12,16.4% (inactive)
